# Test results taken from PubChem BioAssay (NCI).
# About 83,000 compounds went through this panel and 20% of them were active in at least one assay; those are over-represented in the sample as a whole.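 Testing used 96-well plates and a 48-hour single-concentration exposure. Example: -40 means 40% of the starting cells died.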 A number with no mark means an inactive call. Activity calls are given as the source filed them.
# Test system: SN12C renal
# Test: NCI-60 one-dose screen, 48 h (100 = growth as untreated, 0 = no growth, -100 = all killed)
# Details: 10 µM unless noted
# Description: Growth inhibition of the SN12C human tumor cell line is measured as a screen for anti-cancer activity. Cells are grown in 96 well plates and exposed to the test compound for 48 hours. Compounds are tested at a single concentration, which is 10^-5 M for most compounds. The reported endpoint is percent growth (GI% or GIPRCNT), where numbers from 0 - 100% represent growth inhibition, and numbers from -100% - 0 represent cell death. For example, a value of 40 represents 60% growth inhibition. A value of 0 means no net growth occurred over the course of the experiment. A value of -40 indicates 40% of cells at the beginning of the experiment died by the end of the experiment. A value of -100 means all cells are dead at the end of the experiment.
# NCI-60 Human Tumor Cell Lines Screen was performed using the standard one-dose NCI protocol, which is described in more detail at https://dtp.cancer.gov/discovery_development/nci-60/default.htm.
# Compounds with GIPRCNT values below 10 were considered active. Activity score was based on GIPRCNT using the following formula: […]
# Score is 0 for GIPRCNT values of 100 or above, 50 for GIPRCNT values of 0, and 100 for GIPRCNT values of -100.
row,Compound,growth
1,CCOc1ccc(/C=C/C(=O)c2cccc(OCCCOc3cccc(C(=O)/C=C/c4ccc(OCC)cc4)c3)c2)cc1,79.5%
2,Nc1cc(-c2ccc(Cl)cc2)nn1-c1nnc(/C=C/c2ccco2)c(=O)[nH]1,68.2%
3,CNCCCNc1nc2ccccc2c2c(=O)c3cc(Cl)ccc3sc12,24.9%
4,O=C(NCc1ccc(Cn2c(=O)sn(-c3ccccc3)c2=O)cc1)OCc1ccc2cccc(O)c2n1,-46.1% (active)
5,Cc1c2ccccc2nc2cc3c(cc12)[C@H]1CC[C@]2(C)C(=O)CC[C@H]2[C@@H]1CC3,95.4%
6,CC1=C2[C@@H](CC1)[C@]1(C)O[C@@](C3CCNCC3)(C[C@H]1OC(=O)CO)[C@H]2OC(=O)/C=C/c1ccccc1,53.1%
7,C#Cc1cccc(NC(=O)C2CCCCN2C(=O)CCl)c1 (stereo not given),-92.3% [8.25 µM] (active)
8,c1ccc(-c2nc3ccccc3[nH]2)c(OCCCCCOc2ccccc2-c2nc3ccccc3[nH]2)c1,63.4%
9,COc1ccc(-c2cc(-c3cc(OC)ccc3OC)nc(SCC(C)=O)c2C#N)cc1,76.7%
10,Fc1ccc(/C=C/[C@@H]2C[C@@H](F)CCO2)cc1,100%
11,CC1(/C=C/c2ccc(-c3ccccc3)cc2)CCn2cnc3ncnc(c32)N1O (stereo not given),20.2%
12,O=C(O)c1cn(C2CC2)c2cc(N3CCN(C(=O)N4CCOCC4)CC3)c(F)cc2c1=O,101%
13,Nc1nc(N)c2c(n1)NC(c1cccc(Nc3ccnc4cc(C(F)(F)F)ccc34)c1)CC(c1ccc3c(c1)OCO3)=N2 (stereo not given),81.6%
14,Cc1ccc2nc(-c3ccc(C(=O)N/N=C/c4ccc([N+](=O)[O-])cc4)cc3)[nH]c2c1,106%
15,COCCOC(C)C(/C=N/NC(N)=S)=N/NC(N)=S (stereo not given),76.5%
16,COC(=O)c1c2c(c[n+]([O-])c1C)C(=O)C=C(NCc1ccccc1)C2=O,-91.5% (active)
17,Cc1cc(Cl)nc(N2CCN(CCNc3ccnc4cc(Cl)ccc34)CC2)n1,71.2%
18,O=C(Nc1ncc(Cc2ccccc2)s1)c1sc2ccccc2c1Cl,39.5%
19,COC(=O)c1c2c(c(C)[n+]([O-])c1C)C(=O)C(NCc1ccccc1)=CC2=O,2.86% (active)
20,COc1ccc(-c2nc(SCC(=O)Nc3nc4ccc(C)cc4s3)[nH]c(=O)c2C#N)cc1OC,95.9%

row,Compound,growth
1,COc1ccc(/C=C/C(c2cc(OC)c(OC)c(OC)c2)n2cncn2)cc1O (stereo not given),49.6%
2,COc1nc(/C=C\Nc2ccc3c(c2)OCCOCCOCCOCCO3)nc(OC)n1,93.2%
3,COc1ccccc1/C=C/C(=O)Nc1ccc(F)cc1,111%
4,COc1ccc(C(O)c2cc3c(N)c(C(=O)Nc4cccc5ccccc45)sc3nc2C)cc1 (stereo not given),14.4%
5,Cc1cccc(-c2nc(C(C)C)sc2-c2ccnc(NCCCNS(=O)(=O)c3ccc(Cl)cc3)c2)c1,73%
6,O=CN1N=C(c2cccc(Nc3ccnc4cc(Cl)ccc34)c2)CC1c1ccc(Cl)cc1 (stereo not given),34.1%
7,CCN(CC)CCOc1ccc2ccc(=O)oc2c1,100%
8,C=C(C)[C@@H]1CC[C@]2(COC3CCCCO3)CC[C@]3(C)[C@H](CC[C@@H]4[C@@]5(C)C=C(C=O)C(=O)C(C)(C)[C@@H]5CC[C@]43C)[C@@H]12 (stereo not given in full),-48.8% (active)
9,C=CCN=c1sc(-c2ccc3ccccc3c2)cn1NC(=O)c1cc2ccc1CCc1ccc(cc1)CC2,74.3%
10,COC(=O)c1ccc2cc(OC)c(OC)cc2c1,104%
11,CS(=O)(=O)Nc1cc(-c2ccc3ncnc(Nc4ccc(F)c(Cl)c4)c3c2)ccc1Cl,52.7%
12,COc1cc(OC)c2c(=O)c3c(CC=C(C)C)cc(OC)c(O)c3oc2c1,96%
13,CCN(CC)CCn1c2ccc(OC)cc2c2sc3cc(O)ccc3c(=O)c21,23.6%
14,COc1ccc2c(c1)c(-c1nc(-c3ccc4ccccc4c3)cs1)cn2C,93.6%
15,Cn1c(=O)[nH]c(=O)c2nc3c(nc21)-c1ccccc1C3=O,96.6%
16,Oc1ccc(-c2nc3ccc4[nH]ncc4c3c3c2CCCC3)c(F)c1,44.8%
17,c1ccc(-c2c(-c3ccccc3)[n+](Cc3ccc4ccccc4c3)cn2Cc2ccc3ccccc3c2)cc1,-76% (active)
18,CCN1C(=O)N(c2ccccc2)C2NC(=S)N(/N=C/C=C/c3ccccc3OC)C21 (stereo not given),17.9%
19,COc1ccc(OC)c(Nc2nnc(-c3cc(OC)c(OC)c(OC)c3)o2)c1,89.5%
20,Cn1cc(-c2csc(-c3cn(CCCN4CCOCC4)c4ccc(F)cc34)n2)c2cccnc21,78.5%
